A short description of assay [1]: Quantitative High-Throughput drug screen in 47 multiple myeloma cell lines against the NCATS MIPE library collection: OCIMY1_PLB cell viability assay (AID 1918979). Also: nearly all actives have a fitted effect of over 35% in size.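 As to viability: 100% = DMSO-only wells and 0% = cell-free media-only wells.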 A digest of the protocol:
(§1)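 500 cells/well; MIPE 4.0 drugs pin-transferred; 48 h, 37C, 5% CO2. CellTiter-Glo, 5 min RT, luminescence. Controls: DMSO 100%, media 0%.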

Assay [2] in a line: Quantitative High-Throughput drug screen in 47 multiple myeloma cell lines against the NCATS MIPE library collection: MM1S_ATCC cell viability assay (AID 1918980). Also: nearly all actives have a fitted effect of over 45% in size. A digest of the protocol: as §1
Assay [3] in a line: Quantitative High-Throughput drug screen in 47 multiple myeloma cell lines against the NCATS MIPE library collection: MM1R_ATCC cell viability assay (AID 1918981). Also: nearly all actives have a fitted effect of over 35% in size. A digest of the protocol:
as §1

A short description of assay [4]: Quantitative High-Throughput drug screen in 47 multiple myeloma cell lines against the NCATS MIPE library collection: KMS28PE_JCRB cell viability assay (AID 1918983). Also: nearly all actives have a fitted effect of over 35% in size. The method in brief:
as §1

Assay [5] in a line: Quantitative High-Throughput drug screen in 47 multiple myeloma cell lines against the NCATS MIPE library collection: L363_DSMZ cell viability assay (AID 1918984). Also: nearly all actives have a fitted effect of over 40% in size. A digest of the protocol:
as §1

Assay [6] is described as follows: Quantitative High-Throughput drug screen in 47 multiple myeloma cell lines against the NCATS MIPE library collection: KMS34_JCRB cell viability assay (AID 1918985). Also: nearly all actives have a fitted effect of over 40% in size. The method in brief:
as §1

The nature of assay [7]: Quantitative High-Throughput drug screen in 47 multiple myeloma cell lines against the NCATS MIPE library collection: OCIMY7_PLB cell viability assay (AID 1918987). Also: nearly all actives have a fitted effect of over 65% in size. The following applies: OCI-MY7 myeloma viability, CellTiter-Glo ATP, 48 h; viability (% of DMSO): at 45.8 µM (top of the series). The method in brief:
as §1
(Cellular ATP, detected with luciferase, serves as a proxy for viable cell number.)

A short description of assay [8]: Quantitative High-Throughput drug screen in 47 multiple myeloma cell lines against the NCATS MIPE library collection: OCIMY5_PLB cell viability assay (AID 1918988). Also: nearly all actives have a fitted effect of over 65% in size. A digest of the protocol:
as §1

Assay [9] in a line: Quantitative High-Throughput drug screen in 47 multiple myeloma cell lines against the NCATS MIPE library collection: OPM1_PLB cell viability assay (AID 1918989). Also: nearly all actives have a fitted effect of over 40% in size. The method in brief: as §1
Assay [10] in a line: Quantitative High-Throughput drug screen in 47 multiple myeloma cell lines against the NCATS MIPE library collection: LP1_DSMZ cell viability assay (AID 1918982). Also: nearly all actives have a fitted effect of over 35% in size. A digest of the protocol:
as §1

Inconclusive results are not listed. Active and inactive are the calls of the source. Calls follow the shape of the dose curve; as a rule, active = well fitted cell-killing curve with a large enough effect; inconclusive = small, poorly fitted or top-dose-only effect, or effect the other way; inactive = no such curve, though single readings can be large or run the other way.
Potency is read from the fitted curve at half-maximal effect.

On to `COc1ccc(-c2cc(=O)c3c(O)cc(O)cc3o2)cc1O`, for which the Potency entry in [1] and in [4] was “inactive” in each case. The Potency in [2] was 6.62 µM (active); in assay [3] it was 16.6 µM (active); in assay [5], 5.9 µM (active); in assay [6], 20.9 µM (active); in assay [7] it was 3.72 µM (active); in [8] it was 2.64 µM (active). Moreover, the Potency in assay [9] was 7.43 µM (active).
For `CNC1CCC(N(Cc2cccc(-c3ccncc3)c2)C(=O)c2sc3c(F)ccc(F)c3c2Cl)CC1` (stereo not given), the Potency in assay [1] was 23.5 µM (active); in assay [2], 14.8 µM (active); in assay [3], 18.7 µM (active); in [10] it was 23.5 µM (active); in assay [4] it was 16.6 µM (active); in assay [5], 11.8 µM (active). Moreover, the figures for the Potency in assay [7], in [8] and in [9] were 0.0662 µM (active), 18.7 µM (active) and 13.2 µM (active), respectively.
For the compound `O=c1[nH]cnc2c1ncn2[C@H]1CC[C@@H](CO)O1`, the Potency entry in assay [1], in [3], in assay [10], in assay [5] and in [8] was “inactive” each time. Further, the Potency in [2] is 11.8 µM (active).
Consider `CO[C@H]1C=CC=C(C)C(=O)NC2=CC(=O)C(NCCN(C)C)=C(C[C@@H](C)C[C@H](OC)[C@@H](O)[C@@H](C)C=C(C)[C@@H]1OC(N)=O)C2=O`, for which the Potency in assay [1] is 0.132 µM (active); in assay [2] it was 0.105 µM (active); in assay [3], 0.0296 µM (active); in assay [4], 0.0166 µM (active); in assay [6], 0.0132 µM (active); in assay [7], 0.0662 µM (active). The Potency was 0.0118 µM (active) in [8] and 0.0662 µM (active) in [9].
In the case of `COc1ccc(-c2coc3cc(O)ccc3c2=O)cc1`, the Potency entry in [1], in assay [2], in [3], in assay [10], in assay [6] and in assay [7] was “inactive” in each case. In [9], the Potency result is “inactive”.
Regarding `Cn1c(N2CCCCS2(=O)=O)nc(C(=O)NCc2ccc(F)cc2)c(O)c1=O`, the Potency entry in [1], in [2], in assay [3], in [10], in assay [4] and in [6] was “inactive” throughout. Besides, the Potency result in assay [9] was “inactive”.
For `O=C(Nc1cc(Cl)cc2c1[nH]c1cnccc12)c1cccnc1`, the Potency entry in assay [1], in [10] and in assay [9] was “inactive” each time. Also, the Potency was 11.8 µM (active) in assay [2], 1.87 µM (active) in assay [3], 16.6 µM (active) in assay [4] and 14.8 µM (active) in assay [7].
`CN(C)c1cc(NC(=O)CNC(C)(C)C)c(O)c2c1C[C@@H]1C[C@H]3[C@H](N(C)C)C(=O)C(C(N)=O)=C(O)[C@@]3(O)C(=O)C1=C2O`: the Potency entry in [1], in [2], in [10], in assay [4], in [8] and in assay [9] was “inactive” each time. Further, the Potency in assay [3] is 18.7 µM (active).
Consider `N#Cc1ccc(NC(=O)Nc2ccccc2Br)c2n[nH]nc12`, for which the Potency result in assay [1], in assay [3], in assay [4] and in assay [6] was “inactive” in each case. Also, the Potency was 26.4 µM (active) in assay [2] and 13.2 µM (active) in [5].
Take `CC(C)=CC[C@@H](O)C1=CC(=O)c2c(O)ccc(O)c2C1=O`: the Potency in [1] was 1.18 µM (active); in [2] it was 0.662 µM (active); in assay [3], 0.264 µM (active); in [10], 3.32 µM (active); in [4], 1.05 µM (active); in assay [6], 1.05 µM (active). Further, the Potency in [8] was 0.469 µM (active); in [9], 16.6 µM (active).
As for `O=C(Nc1c(Cl)cncc1Cl)c1ccc(OC(F)F)c(OCC2CC2)c1`, the results for the Potency in assay [1] and in [2] were 0.0012 µM (active) and 23.5 µM (active), respectively. Also, the Potency result in assay [3], in assay [10], in [4], in assay [5] and in [9] was “inactive” each time.
As for `CC(=O)Nc1ccc([C@H](C)C(=O)Nc2ncc(C(C)C)s2)cc1`, the Potency was 5.9 µM (active) in [1]; 0.418 µM (active) in assay [2]; 0.743 µM (active) in assay [3]; 2.35 µM (active) in [10]; 7.43 µM (active) in assay [4]; 3.72 µM (active) in assay [6]. In addition, in assay [9], the Potency was 5.26 µM (active).
Regarding `CCOC1OC(=O)C[C@H]1NC(=O)[C@@H]1CCCN1C(=O)[C@@H](NC(=O)c1ccc(N)c(Cl)c1)C(C)(C)C` (stereo not given in full), the Potency entry in assay [1], in assay [3], in [10], in [6], in [8] and in assay [9] was “inactive” each time. The Potency in [2] was 26.4 µM (active). For the same compound, in assay [7], the viability (% of DMSO) is 164% (active).
`COc1cc2nc(-c3ccc(N4CCN(C)CC4)cc3)nc(NCCN3CCOCC3)c2cc1OC`: the Potency is 0.148 µM (active) in [1]; 0.0187 µM (active) in [2]; 0.0118 µM (active) in assay [3]; 0.0662 µM (active) in assay [4]; 0.132 µM (active) in assay [5]; 0.0209 µM (active) in [6]. The Potency in assay [7] is 14.8 µM (active); in assay [8] it was 0.0187 µM (active); in assay [9], 0.166 µM (active).
With `COc1ccc(Cc2nccc3cc(OC)c(OC)cc23)cc1OC`, the Potency in [1] is 18.7 µM (active); in assay [2], 23.5 µM (active); in assay [3], 23.5 µM (active); in assay [4], 8.33 µM (active); in assay [6] it was 3.72 µM (active); in [7], 18.7 µM (active). The values for the Potency in assay [8] and in assay [9] were 16.6 µM (active) and 11.8 µM (active), respectively.
For the compound `O=C(O)CCC1CCC(c2cc(F)ccc2F)(S(=O)(=O)c2ccc(Cl)cc2)CC1` (stereo not given), the Potency result in assay [1], in assay [3], in assay [10] and in assay [4] was “inactive” each time. Further, the Potency in assay [2] is 1.66 µM (active); in assay [5], 16.6 µM (active); in [7], 2.64 µM (active); in [9], 5.26 µM (active).
Turning to `COc1ccc(-c2oc3c(CC=C(C)C)c(OC4O[C@H](CO)[C@@H](O)[C@H](O)[C@@H]4O)cc(O)c3c(=O)c2OC2O[C@@H](C)[C@H](O)[C@@H](O)[C@@H]2O)cc1` (stereo not given in full), the Potency in assay [1] is 23.5 µM (active); in assay [2], 20.9 µM (active); in assay [3], 20.9 µM (active); in assay [10], 20.9 µM (active); in [5] it was 13.2 µM (active); in [6], 23.5 µM (active). Moreover, the Potency is 13.2 µM (active) in [7], 20.9 µM (active) in assay [8] and 26.4 µM (active) in [9].

Source of the values: PubChem BioAssay (NCATS).
